# Test results taken from PubChem BioAssay AID686940 (The Scripps Research Institute Molecular Screening Center, 2013).
# Hit rate of the full screen: of about 370,000 compounds, about 2,600 (0.7%) were called active. Many of the other results were omitted from the sample, so actives are more common in it than they were. Values without a mark were called inactive.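 Rule for the calls: active = inhibition above a per-plate cutoff, mean inhibition of test wells between control levels plus 3 SD (cut at about 38% in these data); inactive = the rest.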
# Target: COUP transcription factor 2 (Homo sapiens) (UniProt P24468)
# Test: NR2F2 transcriptional activity inhibitors, primary screen, cell-based, luciferase reporter, HEK293T, luminescence (AID 686940);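 note: cells cotransfected with COUP-TFII expression vector driving the NGFI-A reporter; 0% = median of COUP-TF2 test wells and 100% = reporter-only cells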
# Conditions: HEK293T NGFI-A luciferase reporter, at 8.6 µM, hits give high values
# COUP transcription factor 2 (Homo sapiens), sequence (P24468 whole entry, looked up): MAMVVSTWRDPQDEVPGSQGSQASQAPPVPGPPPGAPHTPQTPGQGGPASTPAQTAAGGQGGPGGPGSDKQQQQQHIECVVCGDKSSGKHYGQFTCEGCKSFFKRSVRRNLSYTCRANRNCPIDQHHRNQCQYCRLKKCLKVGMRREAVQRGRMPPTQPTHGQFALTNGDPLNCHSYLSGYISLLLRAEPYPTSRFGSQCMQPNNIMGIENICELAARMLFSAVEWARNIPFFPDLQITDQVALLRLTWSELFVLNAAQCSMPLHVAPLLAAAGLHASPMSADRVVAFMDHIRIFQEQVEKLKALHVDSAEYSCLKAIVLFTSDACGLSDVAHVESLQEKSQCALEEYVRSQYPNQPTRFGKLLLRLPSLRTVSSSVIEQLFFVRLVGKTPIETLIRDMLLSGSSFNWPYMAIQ
row,Compound,inhibition
1,CCc1ccccc1NC(=O)CSc1nnc(-c2cccs2)o1,-16.3%
2,COc1ccc(S(=O)(=O)N2CCCCC2)cc1NC(=O)C1CC(=O)N(c2ccc3c(c2)OCCO3)C1 (stereo not given),0.74%
3,CC(C)CNc1cccc2c1S(=O)(=O)N(Cc1cn(Cc3ccccc3C(F)(F)F)nn1)Cc1ccccc1O2,3.92%
4,CCc1ccc(-c2nc(SCC(=O)NC3CCCC3)n[nH]2)cc1,53.3% (active)
5,COc1cccc(CNC(=O)C2CCCN(c3nc4ccccc4o3)C2)c1OC (stereo not given),-7.71%
6,N#CC(C#N)=CN=c1ccn(Cc2ccc(Cl)cc2Cl)cc1,41.5% (active)
7,CN1[C@H](Cc2ccccc2)COc2cccc(N3CCSCC3)c2S1(=O)=O,5.38%
8,O=C(Cc1cccs1)Nc1ccc([N+](=O)[O-])cc1,1.87%
9,C=CCN1C(=O)[C@@H](CC(=O)N2CCN(C(=O)OCC)CC2)[C@]2(C(=O)OCC)CCCCC/C=C/12,3.11%
10,O=C(CNS(=O)(=O)c1ccccc1F)N1CCN(c2ccccn2)CC1,8.7%
11,CCOC(=O)C1(CCOc2ccccc2)CCN(Cc2cc(OC)cc(OC)c2)CC1,43.4% (active)
12,COc1ccccc1C(=O)CSc1nnc(-c2ccccn2)n1-c1ccccc1,9.59%
13,CCN(CC)C(=O)CC[C@H]1CC[C@]2(CCCN(Cc3ccc(Cl)cc3)C2)O1,-15.6%
14,Cc1ccc(NC(=O)COc2coc(CN3CCc4ccccc4C3)cc2=O)cc1Cl,8.3%
15,Cc1ccc(-n2c(SCC(=O)Nc3ccc(S(=O)(=O)Nc4nccs4)cc3)nnc2-c2ccccn2)cc1,-5.91%
16,CCCc1ccc(-c2csc(NC(=O)Cc3cccs3)n2)cc1,42.5% (active)
17,O=C(NCc1ccc(Cl)cc1)C1CCN(S(=O)(=O)c2cccs2)CC1,5.16%
18,CC(c1c[nH]c2ccccc12)c1c(-c2ccccc2)n(C)c2ccccc12 (stereo not given),0.69%
19,C[C@@H]1COc2cccc(N3CCCC3)c2S(=O)(=O)N1C,-14.7%
20,O=S1(=O)c2c(cccc2N2CC[C@H](O)C2)O[C@@H]2CCN1C2,10.5%
21,C[C@@H]1CN([C@@H](C)CO)C(=O)c2cccc(NC(=O)Nc3cccc4ccccc34)c2O[C@H]1CN(C)S(=O)(=O)c1ccccc1F,11.9%
22,Cc1ccc(CNC(=O)Nc2nnc([C@H]3C[C@H](O)[C@@H](CO)O3)s2)cc1,46.9% (active)

row,Compound,inhibition
1,C=CCN1C(C(=O)OC)CN(Cc2cn(Cc3ccccc3)nn2)CCS1(=O)=O (stereo not given),-8.52%
2,Cc1ccc(S(=O)(=O)N2CCCCC2)cc1C(=O)N(C)CC(=O)Nc1cccc(F)c1,-3.43%
3,COc1ccccc1C(=O)NC1CCCCN(C(C)C)C1=O (stereo not given),2.43%
4,Cc1ccc(NC(=O)c2cc(C)nn2-c2ccccc2)c(C)c1,-0.68%
5,COC(=O)[C@]12C[C@H](CC(=O)NCc3cccs3)C(=O)N(CCc3ccc(OC)c(OC)c3)C1=C[C@H](C(C)C)O[C@@H]2C1CC1,17.9%
6,Cc1ccsc1C(=O)OCC(=O)c1cc(C)n(CC2CCCO2)c1C (stereo not given),87.1% (active)
7,COC(=O)C[C@H]1CC[C@H]2[C@H](COc3ccc(NC(=O)C4CC4)cc3C(=O)N2C)O1,-12.2%
8,COC(=O)C[C@@H]1CC[C@@H]2[C@H](COc3ccc(NC(=O)c4cccc(F)c4)cc3C(=O)N2C)O1,-0.62%
9,O=C(CSc1nnc(-c2cccc(Cl)c2)n1Cc1ccco1)Nc1ccc(OCc2ccccc2)cc1,-14.7%
10,Cc1ccc(-c2nc3c(C)cc(Br)cn3c2Cc2ccccc2)cc1,-5.6%
11,CCc1cc2c(SCC(=O)Nc3ncc(Cl)c(C)c3Cl)ncnc2s1,12.8%
12,CCCNC(=O)C1(C)CCN1C(=O)Cc1ccc(-c2ccccc2)cc1 (stereo not given),27.8%
13,COc1ccccc1-c1ccc([C@@H]2C[C@H]3[C@H](CON3C)CN2S(=O)(=O)c2cc(Cl)cc(Cl)c2)cc1,5.76%
14,CC(=O)OC12CCCN(C1)/C(=C/c1ccncc1)C2 (stereo not given),3.99%
15,O=S1(=O)c2ccc(N3CCN(Cc4ccccc4F)CC3)cc2Oc2ccccc2CN1Cc1cn(Cc2ccc(Cl)cc2)nn1,-6.71%
16,C=CCNc1ncnc2ccc(Br)cc12,48.3% (active)
17,O=C(CSc1nc2c(c(=O)[nH]1)CCCC2)N1CCCCC1,-26.3%
18,CC(=O)Nc1c(-c2ccc(C)cc2)nc2ccc(Cl)cn12,-17.9%
19,Cc1sc2nc(SCC(=O)c3ccc(O)c(O)c3)n(Cc3ccco3)c(=O)c2c1C,7.6%
20,Fc1ccc(-c2csc(-c3ccc(C4SCCS4)cc3)n2)cc1F,3.02%
21,Cc1ccc(C(=O)C2CCN(CC(=O)NCCC(C)C)CC2)cc1,6.65%
22,Fc1ccc2nc(COCc3nc4ccc(F)cc4[nH]3)[nH]c2c1,-29.3%

row,Compound,inhibition
1,C[C@H]1[C@H](NC(=O)c2cccc(N(C)C)c2)CC[C@@]23CCCN2C(=O)CCC[C@@H]13,4.37%
2,Cc1ccc(NC(=O)c2ccc(CSc3ncnc4nc[nH]c34)cc2)c(C)c1,-6.98%
3,Cc1cc(C(=O)COC(=O)CNC(=O)c2ccc(F)cc2)c(C)n1Cc1ccco1,22.8%
4,O=C(c1c[nH]c2ccccc12)N1CCC(Oc2cccnc2)CC1,-3.41%
5,COc1ccccc1CNC(=O)CCn1c(=O)sc2ccccc21,4.05%
6,O=C(c1ccccc1)c1ccc(-c2ccccc2C(=O)NC2CCCCN(Cc3ccc(Cl)cc3)C2=O)cc1 (stereo not given),-10.4%
7,O=C(NC(Nc1nc2ccc([N+](=O)[O-])cc2s1)(C(F)(F)F)C(F)(F)F)c1ccccc1,74.1% (active)
8,COc1ccc(C2CC=C(C(=O)O)C(c3ccccc3F)N2S(=O)(=O)c2ccc(C)cc2)cc1OC (stereo not given),13%
9,COc1cc(CC(=O)Nc2nc(-c3ccc(F)c(F)c3)cs2)cc(OC)c1OC,64.1% (active)
10,CC(CCN1CCC(C(O)(c2ccccc2)c2ccccc2)CC1)Oc1ccc(C(F)(F)F)cc1 (stereo not given),9.47%
11,Cc1ccc(-n2c(SCC(=O)Nc3ccc(S(=O)(=O)Nc4nccs4)cc3)nnc2-c2cccnc2)cc1,8.88%
12,CCOC(=O)N1CCN(C(=O)C2CCCN(c3ncnc4c3sc3cccc(F)c34)C2)CC1 (stereo not given),-4.38%
13,Cc1ccc2nc(-c3ccc(Br)cc3)cn2c1,46.6% (active)
14,N#Cc1ccc(OC[C@@H](O)CN2CCC(C(O)(c3ccccc3)c3ccccc3)CC2)c(F)c1,-4.45%
15,Cc1cc(C(=O)NC2CC(C)(C)Cc3c2cnn3-c2ccccc2)n[nH]1 (stereo not given),-4.58%
16,O=C1NC[C@@H](Cc2ccc(O)cc2)N(CCc2cccc(F)c2)C1=O,48.2% (active)
17,C=CCN1C(=O)[C@H](CC(=O)NCCCN2CCCC2=O)[C@@]2(C(=O)OCC)CCCC=C12,-4.55%
18,COc1ccc2c(C(C)c3ccc(N)cc3)cn(C)c2c1 (stereo not given),-15.8%
19,COCCn1c(C)cc(C(=O)COC(=O)CNC(=O)c2ccco2)c1C,-5.61%
20,CCc1cc2c(NC(Cc3ccccc3)C(=O)O)ncnc2s1 (stereo not given),-1.84%
21,CCc1c(C)nc(SCC(=O)NC2CCCC2)[nH]c1=O,11.9%
22,Cc1ccc(-n2c(SCC(=O)N3c4ccccc4Sc4ccccc43)nnc2-c2ccncc2)cc1,6.33%

row,Compound,inhibition
1,Cc1ccc(S(=O)(=O)N(C)CC(=O)N2CCc3ccccc32)cc1,-12.3%
2,Cc1ccc(-n2nc3c(=O)n(C(C)C(=O)NCc4ccc5c(c4)OCO5)nc(C)c3c2C)cc1 (stereo not given),48.1% (active)
3,COP(=O)(O)CNC(=O)OCc1ccccc1,-0.48%
4,COc1cccc(CNc2nc(NCc3cccs3)nc3ccsc23)c1,45.6% (active)
5,Cc1nn(C(C)C(=O)N2CCOCC2)c(=O)c2nn(-c3ccccc3)c(C)c12 (stereo not given),6.72%
6,COc1ccc(CNc2ncnc3ccccc23)cc1,56.7% (active)
7,C#CCCN([C@H](C(=O)OC)C(C)C)S(=O)(=O)c1ccc(F)cc1Br,17.9%
8,O=C(N1CCOCC1)N1CC[C@H]2[C@H](CCCN2Cc2ccc(F)cc2)C1,6.77%
9,CN(O)C(=S)c1ccccc1,43.2% (active)
10,CC(=O)O[C@@]1(C(C)=O)CCC2[C@H]3C=C(C)C4=CC(=O)CC[C@@]4(C)C3CC[C@]21C (stereo not given in full),3.66%
11,CC(C)C(C#CC1CC1)N(Cc1ccc2c(c1)OCO2)C(N)=NC(=O)/C=C/c1cccc(C(F)(F)F)c1 (stereo not given),-0.2%
12,CCc1cc2c(NC3CCCC3)ncnc2s1,39.9% (active)
13,CCOC(=O)C1CCN(C(=O)C(C)(C)NC(=O)Nc2ccccc2Cl)CC1,25.7%
14,Cc1ccc(C)c(NC(=O)CCS(=O)(=O)c2ccccc2)c1,-5.81%
15,Cc1ccc(-c2cn3cc(C)ccc3n2)cc1,73% (active)
16,COC(=O)C[C@@H]1CC[C@@H]2[C@@H](COc3ccc(NC(=O)Nc4ccc(F)c(F)c4)cc3C(=O)N2C)O1,4.71%
17,Cn1c(=O)c2c(nc(NCc3ccccc3)n2CC(N)=O)n(C)c1=O,4.42%
18,O=C(NCc1cccs1)C1CCCN(S(=O)(=O)c2ccc([N+](=O)[O-])cc2)C1 (stereo not given),-10.3%
19,Cc1cc(C(=O)NN=C/C=C/c2ccco2)n[nH]1,-13.9%
